Data on 16 molecules can be found in PubChem BioAssay (NCI).

Structures are written as SMILES. About 83,000 compounds went through this panel and 20% of them were active in at least one assay; those are over-represented in the sample as a whole.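 Cell lines were cultured in 96-well plates, exposed to a single compound concentration, and assessed for percent growth 48 hours later.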 Values without a mark were called inactive. The source made the active and inactive calls. Rule for the calls: active = growth percent below 10; inactive = the rest.

Assay in all cases: NCI-60 one-dose screen, 48 h (100 = growth as untreated, 0 = no growth, -100 = all killed)
Conditions in all cases: 10 µM

The subject of assay [1] is SK-MEL-2 melanoma.
The subject of assay [2] is SN12C renal.
Assay [3] has as its system UO-31 renal.
The subject of assay [4] is TK-10 renal.
Assay [5] relates to ACHN renal.
Assay [6] deals with A498 renal.
Assay [7] has as its system CCRF-CEM leukemia.
For assay [8], the system named is RPMI-8226 leukemia.
The subject of assay [9] is OVCAR-8 ovarian.
Assay [10] relates to OVCAR-5 ovarian.
In assay [11] the test system is OVCAR-4 ovarian.
Assay [12] concerns SK-OV-3 ovarian.
For assay [13], the system named is OVCAR-3 ovarian.
The subject of assay [14] is HS 578T breast.
Assay [15] concerns NCI/ADR-RES ovarian.
The test system of assay [16] is EKVX NSCLC.
Assay [17] deals with CAKI-1 renal.
Assay [18] concerns MOLT-4 leukemia.
The test system of assay [19] is SR leukemia.
Assay [20] concerns IGROV1 ovarian.

On to `CC(C)(C)c1nn(-c2ccccc2)c2c1CC1(CN2Cc2ccc(Cl)cc2)C(=O)c2ccccc2C1=O`, for which the growth was 92.4% in [1]; 86.1% in assay [2]; 99.6% in [3]; 99.3% in [4]; 98.9% in assay [5]; 76.5% in assay [6]. Also, the growth in [7] was 66.2%; in assay [8], 59.5%; in assay [9], 105%; in [10], 103%; in assay [11], 72.9%; in assay [12], 93.3%. For the same molecule, the results for the growth in assay [13], in assay [14] and in [15] were 78.1%, 110% and 84.3%, respectively.

Regarding `c1ccc2c(c1)Cc1ccccc1N2CCN1CCCCC1`, the growth is 97% in assay [1]; 101% in assay [16]; 83.8% in [3]; 104% in assay [4]; 89.6% in assay [5]; 90.7% in assay [17]. The growth in assay [6] is 107%; in assay [7], 98.7%; in assay [18] it was 83.3%; in [19], 94.1%; in [8], 87.2%; in [9] it was 91.2%. Further, the growth was 96.6% in assay [10]; 95.2% in assay [11]; 88.8% in [12]; 83.5% in assay [20]; 108% in assay [13]; 113% in [14]. Also, the growth in assay [15] was 88.5%.

Regarding `COc1ccc2nc3cc(Cl)ccc3c(N)c2c1`, the growth was -71.2% (active) in [1]; -80.3% (active) in assay [2]; -74% (active) in assay [3]; -68.7% (active) in assay [4]; -99.5% (active) in [5]; -55.6% (active) in [17]. For the same molecule, the growth is -5.6% (active) in [7]; -55.4% (active) in assay [18]; -39.1% (active) in [19]; -1.72% (active) in [8]; -44.4% (active) in [9]; -91.8% (active) in assay [10]. The growth was -98% (active) in [11]; -97.7% (active) in [12]; -33% (active) in assay [20]; -93.7% (active) in assay [13]; -97.2% (active) in [15].

On to `COc1ccc(/C=c2\sc3n(c2=O)C(c2cc(OC)c(OC)c(OC)c2)C=C(c2ccc(OC)c(OC)c2)N=3)cc1OC` (configuration not stated), for which the growth in assay [1] was 106%; in assay [16] it was 101%; in assay [2], 93.9%; in assay [4], 105%; in [17] it was 105%; in assay [6], 94.5%. The growth is 64.4% in assay [7]; 79.5% in [18]; 91.5% in assay [19]; 63.7% in assay [8]; 98.8% in assay [9]; 108% in assay [12]. The growth was 103% in assay [13], 90.8% in assay [14] and 97.5% in assay [15].

Take `CC(=O)OC/C=C(/C)C[P+](c1ccccc1)(c1ccccc1)c1ccccc1`: the growth in assay [1] was 83.8%; in [16], 82.4%; in [2] it was 51.5%; in assay [4] it was 70.6%; in assay [5], 70%; in assay [6] it was 81.9%. Also, the growth in [7] was 52.7%; in [18], 78.2%; in assay [19], 64.9%; in assay [8], 0.0221% (active); in assay [9], 35%; in [10], 81.4%. The growth in assay [11] was 85.8%; in assay [12], 94.7%; in assay [20], 83.5%; in assay [13], 62.9%; in [14], 87.9%; in assay [15], 90.3%.

For the molecule `O=C1CC(SC(=S)C2CCCC2=O)C(=O)N1` (configuration not stated), the growth in assay [1] is 96.9%; in [2], 99.3%; in assay [3], 92.3%; in assay [4], 108%; in assay [5] it was 103%; in assay [17], 102%. Also, the growth in assay [6] was 100%; in assay [7], 101%; in assay [18] it was 96.5%; in [19], 89.9%; in assay [8], 100%; in assay [9] it was 96.3%. Further, the growth in assay [10] is 109%; in assay [11] it was 106%; in [12] it was 105%; in assay [13] it was 109%; in assay [14] it was 104%; in assay [15], 104%.

Consider `O=C1c2c(c(=O)[nH]c3ccccc23)CCN1Cc1ccccc1`, for which the growth in assay [1] is 127%; in assay [16] it was 92.4%; in assay [2], 97.4%; in assay [4], 119%; in assay [5], 91.8%; in [6], 110%. Further, the growth in assay [7] is 100%; in [18], 105%; in assay [19], 115%; in assay [8] it was 91.9%; in assay [9] it was 96.4%; in assay [10], 92.9%. For the same molecule, the growth was 155% in assay [11]; 98.1% in assay [12]; 121% in assay [13]; 119% in assay [14]; 98.6% in assay [15].

Consider `COc1ccc2c(c1)C(=O)/C(=C/c1ncc([N+](=O)[O-])n1C)O2`, for which the growth is -52.1% (active) in [1]; -11.5% (active) in assay [2]; -46.4% (active) in assay [3]; -37.9% (active) in assay [4]; 9.55% (active) in assay [5]; -21.6% (active) in assay [17]. For the same molecule, the growth in [6] is -35.5% (active); in assay [7], 95.1%; in assay [18], -5.94% (active); in [19], 9.33% (active); in assay [8], 105%; in [9] it was -18.2% (active). Also, the growth in assay [10] was 1.74% (active); in assay [11], -6.9% (active); in assay [12], -21.7% (active); in [20], -30.4% (active); in assay [13], -18% (active); in assay [14] it was -9.93% (active). Moreover, the growth in assay [15] was -0.383% (active).

In the case of `CCCCC1(O)CCCCC1`, the growth in [1] was 112%; in assay [2], 103%; in assay [3] it was 99.1%; in assay [4], 94.3%; in assay [5], 101%; in [17], 96.1%. The growth is 115% in assay [6]; 93.5% in assay [18]; 92.6% in assay [19]; 101% in assay [8]; 104% in [9]; 112% in [10]. Besides, the growth is 115% in assay [11]; 112% in assay [12]; 106% in [13]; 98.1% in [14]; 107% in [15].

Regarding `CC(C)(O)CCl`, the growth in assay [1] is 153%; in [2], 106%; in [3], 107%; in [4], 111%; in [5], 108%; in assay [17], 103%. In addition, the growth was 106% in [6]; 107% in [18]; 111% in [19]; 113% in [8]; 102% in assay [9]; 108% in [10]. The growth is 129% in [11]; 119% in [12]; 114% in [13]; 96% in assay [14]; 108% in [15].

With `O=C1/C(=C/c2ccc([N+](=O)[O-])s2)Oc2cc(Cl)ccc21`, the growth in [1] was -49.9% (active); in assay [2], -2.52% (active); in [3] it was -92% (active); in assay [4] it was -26.8% (active); in assay [5] it was -70.5% (active); in assay [17] it was 52.8%. For the same molecule, the growth is 102% in assay [6]; -9.78% (active) in assay [7]; 2.92% (active) in assay [18]; 8.31% (active) in [19]; -14.7% (active) in assay [8]; -25.5% (active) in assay [9]. For the same molecule, the growth is 53% in assay [10]; 3.28% (active) in [11]; 88.8% in assay [12]; -60.9% (active) in assay [20]; -76.8% (active) in assay [13]; 1.22% (active) in assay [14]. In addition, the growth in [15] was 24%.

With `COc1cc2cc(Oc3ccc(NC(=O)c4cccc(C(F)(F)F)c4)cc3)c(C)nc2cc1OC`, the growth in assay [1] was 38.8%; in assay [16], 18.6%; in assay [2], 36.9%; in assay [5], 33.9%; in [17], 13.3%; in assay [6], 0.391% (active). The growth in assay [7] is 25.9%; in [18] it was 28.4%; in assay [19], 28%; in assay [8], 17.5%; in assay [9], 42.5%; in [10] it was 70.2%. Moreover, the growth in assay [11] is 43.2%; in assay [12], 23.4%; in assay [20], 36.1%; in assay [13], 15%; in assay [14] it was 41.2%; in assay [15], 26%.

As to `Cn1cnc([N+](=O)[O-])c1/C=C1\Oc2ccc(Br)cc2C1=O`, the growth in assay [1] is 83.1%; in [2], 98.6%; in assay [3], 67.6%; in assay [4], 99.7%; in assay [5] it was 68.8%; in assay [17], 87.3%. Also, the growth was 100% in assay [6]; 2.63% (active) in assay [7]; 60.2% in [18]; 33.9% in assay [19]; 4.16% (active) in assay [8]; 77.8% in assay [9]. Besides, the growth in assay [10] was 105%; in assay [11], 103%; in assay [12] it was 89.9%; in [13], 99.7%; in [14] it was 103%; in assay [15] it was 101%.

As for `COc1ccc2c(c1)C(=O)/C(=C/c1ccc([N+](=O)[O-])o1)O2`, the growth in [1] is -68.7% (active); in assay [2], -30.4% (active); in assay [3], -91.9% (active); in assay [4], -93.1% (active); in assay [5], -80.9% (active); in assay [17], -69.8% (active). The growth was -50.5% (active) in [6]; 3.49% (active) in [7]; -37.2% (active) in [18]; 2.34% (active) in assay [19]; -3.06% (active) in [8]; -71.6% (active) in assay [9]. The growth is -52.2% (active) in assay [10]; -87% (active) in assay [11]; 48.7% in [12]; -66.3% (active) in assay [20]; -84.5% (active) in assay [13]; 17.8% in assay [14]. In assay [15], the growth was 13.4%.

In the case of `Cc1cc(SC#N)cc(C(C)(C)C)c1O`, the growth in [1] was 82.2%; in assay [16], 102%; in assay [4], 108%; in assay [5] it was 101%; in [17], 96.4%; in assay [6] it was 86.1%. The growth is 86.4% in assay [7]; 66.9% in [18]; 86% in assay [19]; 96.6% in [8]; 99.9% in assay [9]; 88.4% in assay [10]. Besides, the growth in assay [11] was 96.1%; in assay [12] it was 93.1%; in [20], 100%; in assay [13], 95%; in assay [14], 110%; in assay [15], 104%.

Take `O=C(O)COc1c(Cl)cc([N+](=O)[O-])cc1Cl`: the growth in [1] was 101%; in assay [16], 102%; in [3], 94.2%; in assay [4] it was 99%; in [5] it was 106%; in assay [17] it was 99.9%. Moreover, the growth was 92.5% in assay [7]; 80.6% in assay [18]; 82.3% in [19]; 101% in [8]; 99.3% in assay [9]; 95.7% in assay [10]. Besides, the growth in assay [11] is 108%; in assay [12], 92.3%; in [20], 93.6%; in assay [13] it was 113%; in [14], 105%; in assay [15] it was 108%.
